NALP3 yeast inh: NALP3 inflammasome inhibitors in reconstituted yeast, primary screen, luminescence, uHTS. Yeast reconstituted NLRP3/ASC/caspase-1, beta-gal luminescence, 24 h. inhibition, % at 10 µM. 330,000 compounds, 0.39% hits. AID 2825, 2010;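 active = inhibition of 50% or more; inactive = inhibition below 50%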;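 also: plate controls were induced DMSO wells for no effect and uninduced yeast grown without galactose for full effect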
tim10-1 inh: growth inhibitors of tim10-1 mutant yeast, primary screen, luminescence, uHTS; inhibition, % at 20 µM; S. cerevisiae tim10-1 ts strain growth, BacTiter-Glo, 24 h; AID 463190, 2010; 330,000 compounds, 2.2% hits;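 active = inhibition of at least 40%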;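 also: mutant grown at 25 °C; 0% = DMSO wells with yeast and 100% = wells holding no yeast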
tim23-1 inh: growth inhibitors of tim23-1 mutant yeast, primary screen, luminescence, uHTS. S. cerevisiae tim23-1 growth, BacTiter-Glo luminescence, 24 h. inhibition, % at 20 µM. 330,000 compounds, 1.3% hits. AID 463212, 2010;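 active = growth inhibition of the mutant yeast at or above 50%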;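 also: temperature-sensitive mutant grown at 25 °C; plate controls were DMSO-treated mutant yeast for no effect and medium wells lacking yeast for full effect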
TIM10 inh: growth inhibitors of isogenic TIM10 control yeast, primary screen, counter-screen for tim10-1 yeast inhibitor project, luminescence, uHTS; S. cerevisiae TIM10 strain growth, BacTiter-Glo luminescence, 24 h; inhibition, % at 10 µM; 330,000 compounds, 1.4% hits;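 active = inhibition of 40% or more at the single tested concentration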;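 also: wild-type TIM10 isogenic control strain grown at permissive 25 °C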
PfHsp90 yeast 2: growth inhibition of PfHsp90-expressing yeast, primary screen, antimalarial PfHsp90 inhibitor project, S. cerevisiae, BacTiter-Glo luminescence, single point, set 2. inhibition, % at 9.4 µM. 310,000 compounds, 0.32% hits. AID 504621, 2011. BacTiter-Glo ATP, 48 h; yeast lacking PDR1 and PDR3 efflux regulators;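 active = every replicate shows inhibition above about 80%, whatever the replicate mean, limit read from the data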;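 also: 0% = DMSO neutral controls and 100% = 20 µM radicicol positive controls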
SKKanGAS inh: S. pyogenes SKKanGAS growth inhibitors in kanamycin, primary screen, streptokinase expression inhibitor project, SKKanGAS strain, BacTiter-Glo luminescence; 300,000 compounds, 1.3% hits; 6 h; inhibition, % at 7.5 µM;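 active = mean replicate score, as percent of positive control median, at least 50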;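 also: strain carries kanamycin resistance gene driven by streptokinase promoter and grows in 40 µg/ml kanamycin; loss of luminescence reflects streptokinase promoter inhibition or plain growth inhibition; 0% = median of DMSO wells and 100% = positive control at its reference dose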
tim10 confirm: growth inhibitors of wild-type TIM10 yeast, confirmation, counter-screen for tim10-1 synthetic lethality project, single concentration, luminescence, S. cerevisiae. shares compounds with TIM10 inh. S. cerevisiae tim10 strain growth, BacTiter-Glo luminescence, 24 h. inhibition, % at 10 µM. 4,600 compounds, 63% hits;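 active = inhibition of yeast growth at or above a set limit in either of two replicates at 10 µM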;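 also: this counterscreen used the strain with wild-type TIM10; 0% = yeast with DMSO and 100% = medium wells lacking yeast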
* = called active by the depositor; . = no result shown. A selection: hits, their analogues and other compounds. The true share with any hit is near 4.6%.

SMILES | NALP3 yeast inh | tim10-1 inh | tim23-1 inh | TIM10 inh | PfHsp90 yeast 2 | SKKanGAS inh | tim10 confirm
Cc1ccc(Cc2cnc(NC(=O)c3cccs3)s2)cc1 | 23 | 35 | 49 | 54* | -5 | 78* | -15
COc1cc(OC)cc(C(=O)NCC2CCCN(C(=O)c3oc(C)cc3C)C2)c1 (stereo not given) | 11 | 11 | 8 | 5 | -2 | 0 | .
CCC(C)(C)n1nnnc1C(c1cccnc1)N1CCCc2ccccc21 (stereo not given) | -1 | 38 | 35 | 40* | 5 | -3 | 37*
Cc1nc([N+](=O)[O-])cn1CC(=O)Nc1ccc([N+](=O)[O-])cc1 | 13 | -22 | -15 | 4 | 11 | 4 | .
CC(O)c1nc2ccccc2n1CC(=O)N1CCN(c2ccccc2)CC1 (stereo not given) | 5 | 14 | 15 | -17 | . | -4 | .
O=C(O)c1ccc(-c2nnc(-c3ccccc3)o2)cc1 | -2 | 10 | 15 | 15 | 39 | 31 | .
COc1nc(Cl)cn(-c2ccc(C)cc2)c1=O | 7 | 7 | 7 | 14 | -28 | -4 | .
c1ccc(/N=C2\N=C(Nc3ccccn3)c3ccccc32)nc1 | 21 | 33 | 48 | 46* | -2 | 60* | 29
Cc1ccc(/C=N/Nc2nc3ccccc3[nH]2)s1 | 20 | -25 | 1 | -17 | -22 | 7 | .
C[n+]1cc(C(=O)N2CCCCC2)ccc1/C=C/c1c[nH]c2ccccc12 | 13 | 6 | 12 | -15 | -17 | 4 | .
CC1=C(C#N)C(c2ccccc2)C2=C(N1)c1ccccc1C2=O (stereo not given) | 11 | 16 | 15 | 27 | -26 | 0 | .
O=C(NC(=S)NCCC1=CCCCC1)c1cccnc1 | -37 | 39 | 43 | 54* | 4 | 1 | 48*
CC(C)COP(=O)(OCC(C)C)C(Nc1ccccc1)c1ccccc1 (stereo not given) | -6 | 32 | 38 | 41* | -27 | 7 | 34*
COc1cccc(CSc2nnc(-c3ccc(F)cc3)o2)c1 | 24 | 4 | 11 | -6 | 9 | -12 | .
COc1ccc(C(=O)NCCSc2ccccc2)cc1OC | 5 | 1 | 8 | 13 | 7 | 8 | .
COc1cc2[nH]c(=O)c(C(=O)NCCCN3CCOCC3)c(O)c2cc1OC | 4 | -23 | -19 | 5 | 10 | -4 | .
NC(=O)c1nsc(C(=O)N(c2ccccc2F)C(C(=O)NCc2ccccc2)c2ccc(O)cc2)c1N (stereo not given) | 1 | -7 | -4 | 96* | -27 | 6 | 8
O=C(O)c1ccc(NC2(C(=O)O)CCCC2)cc1 | . | . | . | . | -4 | . | .
Clc1nc(-c2ccccc2)cc(-c2ccc(Br)cc2)n1 | 9 | 38 | 30 | 42* | -1 | 8 | 33*
COc1ccccc1NC(=O)CSc1nc(=O)n(Cc2ccncc2)c2c1CCCC2 | 2 | -5 | 0 | 1 | 20 | -15 | .
Cc1ccccc1NC(=O)COC(=O)CCC(=O)c1cccs1 | 0 | 6 | 15 | 4 | -1 | . | .
Fc1ccccc1NC(=S)NN(Cc1ccccc1)c1ccccc1 | 6 | 33 | 42 | 44* | -44 | -1 | 38*
Cc1ccc(S(=O)(=O)N2CCN(C(=O)c3ccc(N4CCCCC4)c([N+](=O)[O-])c3)CC2)cc1 | 25 | 25 | 29 | 17 | -1 | -3 | .
Cn1nc(-c2ccccc2)c(C(=O)Nc2ccc(C(F)(F)F)cc2)c1Cl | 9 | -73 | -4 | -70 | -21 | -1 | .
O=c1[nH]c(NNC(=S)NC2CCCCC2)nc2c1C1(CCCC1)Cc1ccccc1-2 | 1 | 29 | 40 | 41* | -12 | 74* | 32*
SMILES | NALP3 yeast inh | tim10-1 inh | tim23-1 inh | TIM10 inh | PfHsp90 yeast 2 | SKKanGAS inh | tim10 confirm
CCCc1nc2oc3c(NCC(C)O)ncnc3c2c2c1CCCC2 (stereo not given) | 18 | 34 | 31 | 41* | . | -1 | 45*
CC1(C)C2CCC1(C)C1(C2)NC(=O)c2ccccc2O1 (stereo not given) | 16 | -8 | 30 | -2 | 6 | 8 | .
C=CCC[C@@H](Cc1ccc(F)cc1)C(=O)OC[C@@H](Cc1ccccc1)NC(=O)[C@H](CC=C)CC(=O)NCCO | 11 | 23 | 18 | 12 | 8 | . | .
Clc1cccc(Cl)c1CSc1cc2c(nn1)-c1ccccc1CC2 | 2 | 38 | 26 | 40* | 6 | 30 | -1
O=S(=O)(O)c1ccc(N=Nc2ccccc2)cc1 | 5 | 5 | 11 | -6 | 6 | 2 | .
CCOC(=O)N/N=C/c1c(C)c(C(=O)c2ccc(F)cc2)n2ccccc12 | 25 | 40 | 37 | 44* | 7 | 13 | 32*
CC(C)n1nc(C(=O)N2CCN(S(=O)(=O)c3cccs3)CC2)c2ccccc2c1=O | -16 | 21 | 7 | 15 | . | -2 | .
CS(=O)(=O)CCC(C(=O)OCc1ccc(Cl)cc1)N1C(=O)c2ccccc2C1=O (stereo not given) | 12 | 16 | 19 | 7 | 3 | -6 | .
COc1cccc2cc(/C(=N/O)c3ccccc3)oc12 | 21 | 36 | 50 | 55* | -9 | -16 | 42*
CNc1nc(NN)nc(Nc2ccccc2)n1 | 20 | 16 | -2 | 96* | 4 | 27 | 6
O=C(Nc1ccc(N2CCOCC2)cc1)c1cc(-n2cnnc2)ccc1Cl | 6 | -15 | -18 | 96* | -10 | 0 | -9
Cc1cccc(-n2c(-c3csc(C(C)C)c3)n[nH]c2=S)c1 | 21 | 31 | 43 | 42* | 20 | -8 | 30
CCCCc1ccc(-n2c(Cc3cccs3)n[nH]c2=S)cc1 | 19 | 37 | 47 | 52* | -18 | 0 | 36*
Cc1nc(NC(=O)c2ccccc2)sc1-c1csc(N)n1 | 17 | 35 | 26 | 44* | -27 | 0 | 24
N=C1SC(CC(=O)Nc2ccc([N+](=O)[O-])cc2)C(=O)N1c1ccccc1 (stereo not given) | -3 | -9 | 5 | 57* | -2 | -5 | 9
COc1cccc(-n2cnnn2)c1 | -4 | 23 | 8 | -1 | . | 6 | .
COc1ccccc1NC(=O)Nc1ccc(Cc2ccncc2)cc1 | 10 | 32 | 36 | 44* | . | 2 | 39*
CCOC(=O)c1cc(/C(C)=N/OC(=O)c2ccc(C(C)(C)C)cc2)on1 | 19 | -12 | 18 | -13 | 15 | 0 | .
